PubChem BioAssay (Tox21)
Records with an inconclusive call do not appear. A call without a number means that no potency is given here. A number with no mark means an inactive call. Activity calls are given as the source filed them. Unless noted, calls come from the whole dose curve; as a rule, active = well fitted curve in the direction sought with a large enough effect in the repeat runs; inconclusive = weak or mixed curves; inactive = no such curve, though single readings can be large; an effect the other way counts as inactive or inconclusive.

Columns and labels:
[1] = biological target: Retinoic acid receptor RXR-alpha (Homo sapiens) (UniProt P19793); test: qHTS assay to identify small molecule agonists of the RXR signaling pathway (AID 1159527; calls by dose curve; note: nearly all actives have a fitted effect of over 35% in size)
Retinoic acid receptor RXR-alpha (Homo sapiens), sequence (P19793 whole entry, looked up): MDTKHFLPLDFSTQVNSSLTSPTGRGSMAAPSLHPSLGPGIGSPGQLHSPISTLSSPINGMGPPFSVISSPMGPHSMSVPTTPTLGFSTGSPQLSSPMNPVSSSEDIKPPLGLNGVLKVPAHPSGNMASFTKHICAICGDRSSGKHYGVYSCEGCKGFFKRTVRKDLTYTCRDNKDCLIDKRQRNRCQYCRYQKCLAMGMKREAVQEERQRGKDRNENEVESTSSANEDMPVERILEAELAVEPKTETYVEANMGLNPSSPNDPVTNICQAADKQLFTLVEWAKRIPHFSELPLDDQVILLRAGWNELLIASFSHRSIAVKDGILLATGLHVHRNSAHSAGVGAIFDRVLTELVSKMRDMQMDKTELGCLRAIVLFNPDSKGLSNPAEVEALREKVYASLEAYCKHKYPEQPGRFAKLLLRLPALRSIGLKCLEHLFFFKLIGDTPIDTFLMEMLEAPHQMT
How it was run: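 Read-out: beta-lactamase FRET ratio (405 nm excitation, 460 and 530 nm emission) after 2 hr substrate loading at room temperature. Cells were RXR-alpha-UAS-bla HEK 293T treated with compounds for 16 hr in 2% charcoal-stripped FBS medium.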

[2] = qHTS assay to identify small molecule agonists of the RXR signaling pathway - cell viability counter screen (AID 1159529); note: series mostly up to about 77 µM; nearly all actives have a fitted effect of over 50% in size
How it was run: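 HEK 293T RXRa-bla cells, 2% CS-FBS; 5 h settle; cpd 16 h 37 C, 5% CO2; CellTiter-Glo 30 min RT, luminescence. Tetraoctyl ammonium bromide as positive control.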

[3] = qHTS assay to identify small molecule antagonists of the retinoid acid receptor (RAR) signaling pathway - cell viability counter screen (AID 1159551); note: nearly all actives have a fitted effect of over 35% in size
How it was run: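 Following overnight attachment, C3RL4 reporter cells received DMSO-dissolved compounds and then retinol (1 uM final). Six hours later at 37 C, ATP content was measured by CellTiter-Glo luminescence.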

[4] = qHTS assay to identify small molecule antagonists of the retinoic acid receptor (RAR) signaling pathway (AID 1159552; note: nearly all actives have a fitted effect of over 50% in size)
How it was run: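 Cells of the C3RL4 line were seeded, incubated overnight, then dosed with compounds in DMSO followed immediately by retinol (1 uM final). Six hours later luciferase detection reagent went in; signal was measured after 30 min at RT.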

[5] = qHTS assay to identify small molecule agonists of the retinoic acid receptor (RAR) signaling pathway (AID 1159553); note: potency is the fitted concentration of half-maximal effect
How it was run: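 Cell line C3RL4, RARE luciferase reporter. Treatment: compounds in DMSO, 6 hr, 37 C, 5% CO2, after overnight plating. Detection: luminescence, 30 min RT after reagent.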

[6] = qHTS assay to identify small molecule antagonists of the estrogen related receptor (ERR) signaling pathway from Tox21 library - cell viability counter screen (AID 1224834); note: nearly all actives have a fitted effect of over 30% in size
How it was run: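 Viability readout (CellTiter-Fluor fluorescence, 30 min at 37 C) multiplexed with the ERR assay; cells treated 17.5 h at 37 C with compounds delivered in DMSO.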

[7] = biological target: Luciferin 4-monooxygenase (Photinus pyralis) (UniProt P08659); test: qHTS assay to identify small molecule inhibitors of firefly luciferase (AID 1224835); note: series mostly up to about 120 µM; nearly all actives have a fitted effect of over 25% in size
Luciferin 4-monooxygenase (Photinus pyralis), sequence (P08659 whole entry, looked up): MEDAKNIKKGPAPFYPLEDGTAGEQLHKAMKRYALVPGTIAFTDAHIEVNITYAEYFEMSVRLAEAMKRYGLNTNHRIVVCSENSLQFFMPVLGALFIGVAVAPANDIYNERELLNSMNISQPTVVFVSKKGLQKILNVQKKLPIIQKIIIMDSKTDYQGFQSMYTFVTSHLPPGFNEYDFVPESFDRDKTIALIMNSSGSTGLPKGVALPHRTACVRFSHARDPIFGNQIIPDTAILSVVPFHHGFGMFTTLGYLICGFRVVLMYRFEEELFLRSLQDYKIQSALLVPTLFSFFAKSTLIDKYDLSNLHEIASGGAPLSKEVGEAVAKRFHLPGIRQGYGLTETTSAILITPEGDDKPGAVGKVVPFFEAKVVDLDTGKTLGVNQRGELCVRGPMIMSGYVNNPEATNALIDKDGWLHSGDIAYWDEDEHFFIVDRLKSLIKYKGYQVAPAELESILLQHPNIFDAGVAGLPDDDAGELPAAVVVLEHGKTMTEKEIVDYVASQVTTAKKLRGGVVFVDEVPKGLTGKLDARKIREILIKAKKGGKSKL
How it was run: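 Inhibition of purified Photinus luciferase is measured by luminescence. Substrate levels (D-luciferin, ATP) sit at their KM values. Each compound is tested in a concentration series.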

[8] = qHTS assay to identify small molecule agonists of the constitutive androstane receptor (CAR) signaling pathway - cell viability counter screen (AID 1224836); note: series mostly up to about 92 µM; nearly all actives have a fitted effect of over 45% in size
How it was run: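 HepG2-CYP2B6-hCAR, 2500 cells/well, 4 h pre-incubation; cpd 15 conc + PK11195 0.75 uM final; 23 h, 37 C/5% CO2; CellTiter-Fluor, fluorescence.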

[9] = qHTS assay to identify small molecule antagonists of the constitutive androstane receptor (CAR) signaling pathway - cell viability counter screen (AID 1224837); note: series mostly up to about 92 µM; nearly all actives have a fitted effect of over 45% in size
How it was run: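 Fluorescence from CellTiter-Fluor served as the viability signal. Human hepatoma HepG2 cells stably bearing hCAR and CYP2B6-2.2kb received compound plus CITCO (50 nM final) for 23 hr.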

[10] = biological target: Nuclear receptor subfamily 1 group I member 3 (Homo sapiens) (UniProt Q14994); test: qHTS assay to identify small molecule antagonists of the constitutive androstane receptor (CAR) signaling pathway (AID 1224838);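 note: HepG2 cells stably expressing hCAR with CYP2B6 luciferase reporter stimulated by CITCO; nearly all actives have a fitted effect of over 40% in size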
Nuclear receptor subfamily 1 group I member 3 (Homo sapiens), sequence (Q14994 whole entry, looked up): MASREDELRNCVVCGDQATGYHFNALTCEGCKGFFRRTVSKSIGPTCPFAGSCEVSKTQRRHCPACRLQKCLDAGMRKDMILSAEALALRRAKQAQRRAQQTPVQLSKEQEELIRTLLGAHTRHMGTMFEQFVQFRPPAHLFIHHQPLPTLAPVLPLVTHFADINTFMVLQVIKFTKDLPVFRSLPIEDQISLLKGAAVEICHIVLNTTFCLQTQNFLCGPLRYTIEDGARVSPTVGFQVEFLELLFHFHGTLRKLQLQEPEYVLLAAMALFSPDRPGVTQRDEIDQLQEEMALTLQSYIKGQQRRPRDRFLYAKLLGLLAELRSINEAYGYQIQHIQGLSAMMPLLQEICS
How it was run: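 Quantitative HTS in double-stable HepG2-CYP2B6-hCAR cells. After 4 h plating, cells get compound (15 concentrations) and CITCO at 50 nM final, incubate 24 h at 37 C, then ONE-Glo luminescence is read.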

[11] = biological target: Nuclear receptor subfamily 1 group I member 3 (Homo sapiens) (UniProt Q14994); test: qHTS assay to identify small molecule agonists of the constitutive androstane receptor (CAR) signaling pathway (AID 1224839);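 note: HepG2 cells stably carrying human CAR and a CYP2B6 luciferase reporter; series mostly up to about 92 µM; nearly all actives have a fitted effect of over 15% in size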
How it was run: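 HepG2-CYP2B6-hCAR cells, 2500/well, 4 h pre-incubation; compounds 15 conc.; PK11195 0.75 uM final; 24 h, 37 C/5% CO2; ONE-Glo luciferase read.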

[12] = qHTS assay to identify small molecule antagonists of the estrogen related receptor signaling pathway with the pleiotropic PPARgamma coactivator (PGC) from Tox21 10K library - cell viability counter screen (AID 1224840; active = well fitted cell-killing curve with a large enough effect in the repeat runs, not every such curve was filed as active; note: nearly all actives have a fitted effect of over 40% in size)
How it was run: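 Compounds in DMSO, alongside positive and negative controls, were pinned onto PGC/ERR cells (2,000 per well). Exposure lasted 17.5 hours at 37 C, followed by a 30-minute CellTiter-Fluor incubation and fluorescence reading.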

[13] = qHTS assay to identify small molecule antagonists of the estrogen related receptor signaling pathway with the pleiotropic PPARgamma coactivator (PGC) from Tox21 10K library (AID 1224841; call rule not given here; note: series mostly up to about 92 µM; actives are mostly falling curves and most rising ones were filed inactive; nearly all actives have a fitted effect of over 50% in size)
How it was run: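 Compound exposure ran 18 hours at 37 C in PGC/ERR cells (2,000/well) that had first rested 6 hours in a 37 C/5% CO2 incubator. Luciferase activity was then detected with One-Glo after a 30-minute room-temperature step.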

[14] = qHTS assay to identify small molecule agonists of the estrogen related receptor signaling pathway with the pleiotropic PPARgamma coactivator (PGC) from Tox21 10K library (AID 1224842); note: nearly all actives have a fitted effect of over 15% in size
How it was run: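 Luminescence from One-Glo (30 min, room temperature) measured after PGC/ERR cells had 18 h at 37 C with pinned compound (23 nL in DMSO). Cells had been seeded at 2,000 per well and pre-incubated 6 h.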

CC(=O)c1ccccc1O
Potency [1]: inactive
Potency [2]: inactive
outcome [3]: inactive
Potency [4]: inactive
Potency [5]: inactive
Potency [6]: inactive
Potency [7]: inactive
Potency [8]: inactive
Potency [9]: inactive
Potency [10]: inactive
Potency [11]: inactive
Potency [12]: inactive
Potency [13]: inactive
outcome [14]: inactive

COC(=O)NN
Potency [1]: inactive
Potency [2]: inactive
outcome [3]: inactive
Potency [4]: inactive
Potency [5]: inactive
Potency [6]: inactive
Potency [7]: inactive
Potency [8]: inactive
Potency [9]: inactive
Potency [10]: inactive
Potency [11]: inactive
Potency [12]: inactive
Potency [13]: inactive
outcome [14]: inactive

Nc1c[n+](N2CCOCC2)no1
Potency [1]: inactive
Potency [2]: inactive
outcome [3]: inactive
Potency [4]: inactive
Potency [5]: inactive
Potency [6]: inactive
Potency [7]: inactive
Potency [8]: inactive
Potency [9]: inactive
Potency [10]: inactive
Potency [11]: inactive
Potency [12]: inactive
Potency [13]: inactive
outcome [14]: inactive

CC(NC(CCc1ccccc1)C(=O)O)C(=O)N1C(=O)N(C)CC1C(=O)O (stereo not drawn)
Potency [1]: inactive
Potency [2]: inactive
outcome [3]: inactive
Potency [4]: inactive
Potency [5]: inactive
Potency [6]: inactive
Potency [7]: inactive
Potency [8]: inactive
Potency [9]: inactive
Potency [10]: inactive
Potency [11]: inactive
Potency [12]: inactive
Potency [13]: inactive
outcome [14]: inactive

CC(C)(O)C#CC(C)(C)O
Potency [1]: inactive
Potency [2]: inactive
outcome [3]: inactive
Potency [4]: inactive
Potency [5]: inactive
Potency [6]: inactive
Potency [7]: inactive
Potency [8]: inactive
Potency [9]: inactive
Potency [10]: inactive
Potency [11]: inactive
Potency [12]: inactive
Potency [13]: inactive
outcome [14]: inactive

O=C(O)COc1nn(Cc2ccccc2)c2ccccc12
Potency [1]: inactive
Potency [2]: inactive
outcome [3]: inactive
Potency [4]: inactive
Potency [5]: inactive
Potency [6]: inactive
Potency [7]: inactive
Potency [8]: inactive
Potency [9]: inactive
Potency [10]: inactive
Potency [11]: inactive
Potency [12]: inactive
Potency [13]: inactive
outcome [14]: inactive

CN(C)CCCNCCCN(C)C
Potency [1]: inactive
Potency [2]: inactive
outcome [3]: inactive
Potency [4]: inactive
Potency [5]: inactive
Potency [6]: inactive
Potency [7]: inactive
Potency [8]: inactive
Potency [9]: inactive
Potency [10]: inactive
Potency [11]: inactive
Potency [12]: inactive
Potency [13]: inactive
outcome [14]: inactive

C1OCOCO1
Potency [1]: inactive
Potency [2]: inactive
outcome [3]: inactive
Potency [4]: inactive
Potency [5]: inactive
Potency [6]: inactive
Potency [7]: inactive
Potency [8]: inactive
Potency [9]: inactive
Potency [10]: inactive
Potency [11]: inactive
Potency [12]: inactive
Potency [13]: inactive
outcome [14]: inactive

O=C1CCCN1C1CCCCC1
Potency [1]: inactive
Potency [2]: inactive
outcome [3]: inactive
Potency [4]: inactive
Potency [5]: inactive
Potency [6]: inactive
Potency [7]: inactive
Potency [8]: inactive
Potency [9]: inactive
Potency [10]: inactive
Potency [11]: inactive
Potency [12]: inactive
Potency [13]: inactive
outcome [14]: inactive

CC1(C)CO[C@@H](CC(=O)O)CN1
Potency [1]: inactive
Potency [2]: inactive
outcome [3]: inactive
Potency [4]: inactive
Potency [5]: inactive
Potency [6]: inactive
Potency [7]: inactive
Potency [8]: inactive
Potency [9]: inactive
Potency [10]: inactive
Potency [11]: inactive
Potency [12]: inactive
Potency [13]: inactive
outcome [14]: inactive

O=S(O)CO
Potency [1]: inactive
Potency [2]: inactive
outcome [3]: inactive
Potency [4]: inactive
Potency [5]: inactive
Potency [6]: inactive
Potency [7]: inactive
Potency [8]: inactive
Potency [9]: inactive
Potency [10]: inactive
Potency [11]: inactive
Potency [12]: inactive
Potency [13]: inactive
outcome [14]: inactive

Cc1c(NC(C)C)c(=O)n(-c2ccccc2)n1C
Potency [1]: inactive
Potency [2]: inactive
outcome [3]: inactive
Potency [4]: inactive
Potency [5]: inactive
Potency [6]: inactive
Potency [7]: inactive
Potency [8]: inactive
Potency [9]: inactive
Potency [10]: inactive
Potency [11]: inactive
Potency [12]: inactive
Potency [13]: inactive
outcome [14]: inactive

CCCN1CCCC[C@H]1C(=O)Nc1c(C)cccc1C
Potency [1]: inactive
Potency [2]: inactive
outcome [3]: inactive
Potency [4]: inactive
Potency [5]: inactive
Potency [6]: inactive
Potency [7]: inactive
Potency [8]: inactive
Potency [9]: inactive
Potency [10]: inactive
Potency [11]: inactive
Potency [12]: inactive
Potency [13]: inactive
outcome [14]: inactive

CC(C)NC(=O)NC(C)C
Potency [1]: inactive
Potency [2]: inactive
outcome [3]: inactive
Potency [4]: inactive
Potency [5]: 969 nM (active)
Potency [6]: inactive
Potency [7]: inactive
Potency [8]: inactive
Potency [9]: inactive
Potency [10]: inactive
Potency [11]: inactive
Potency [12]: inactive
Potency [13]: inactive
outcome [14]: inactive

CC(C)=CCCC(C)CC(=O)O (stereo not drawn)
Potency [1]: inactive
Potency [2]: inactive
outcome [3]: inactive
Potency [4]: inactive
Potency [5]: inactive
Potency [6]: inactive
Potency [7]: inactive
Potency [8]: inactive
Potency [9]: inactive
Potency [10]: inactive
Potency [11]: inactive
Potency [12]: inactive
Potency [13]: inactive
outcome [14]: inactive

ClC(Cl)(Br)Br
Potency [1]: inactive
Potency [2]: inactive
outcome [3]: inactive
Potency [4]: inactive
Potency [5]: inactive
Potency [6]: inactive
Potency [7]: inactive
Potency [8]: inactive
Potency [9]: inactive
Potency [10]: inactive
Potency [11]: inactive
Potency [12]: inactive
Potency [13]: inactive
outcome [14]: inactive

CCCCCCCCCCCCN(CCCCCCCCCCCC)CCCCCCCCCCCC
Potency [1]: inactive
Potency [2]: inactive
outcome [3]: inactive
Potency [4]: inactive
Potency [5]: inactive
Potency [6]: inactive
Potency [7]: inactive
Potency [8]: inactive
Potency [9]: inactive
Potency [10]: inactive
Potency [11]: inactive
Potency [12]: inactive
Potency [13]: inactive
outcome [14]: inactive
